Calls of active or inactive are those of the source. How the source made its calls: active means hit-call score of the fitted dose curve at least 0.9, where 1 is the maximum; inactive means score below 0.9.
What was measured:
[1] = APR_HepG2_CellCycleArrest_24hr: Apredica 24-hour HepG2 Assay for Cell Cycle Arrest (AID 2282905); conditions: imaging, actives raise or lower the signal;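 further: cell cycle arrest scored as ratio of 2N to 4N nuclear DNA content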
Outline: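 HepG2, 24 hr dosing, 10-pt 0.39–200 uM in duplicate, 0.5% DMSO. Fixed 3.7% formaldehyde, permeabilized 0.5% Triton X-100, Hoechst 33342 2 ug/mL. Imaged 20x; nuclear DNA content quantified; bidirectional fit vs DMSO.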

[2] = APR_HepG2_StressKinase_1hr: Apredica 1-hour HepG2 Assay for Stress Kinase (AID 2282906); conditions: HepG2 stress kinase (phospho-c-Jun) imaging, actives raise or lower the signal
Outline: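 HepG2 cells dosed 0.39-200 uM (0.5% DMSO) for 1 h, then formaldehyde-fixed. Stress kinase read by phospho-c-Jun immunofluorescence using high-content imaging; bidirectional fit vs DMSO.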

[3] = APR_HepG2_NuclearSize_24hr: Apredica 24-hour HepG2 Assay for Nuclear Size (AID 2282907); conditions: high-content imaging, actives raise or lower the signal
Outline: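 HepG2, 24 hr dosing, 10-pt 0.39–200 uM, duplicates, 0.5% DMSO final; 3.7% formaldehyde fix, 0.5% Triton X-100; Hoechst 33342 nuclear stain; ArrayScan HCS, Cell Cycle analysis → nuclear size; bidirectional fit vs DMSO.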

[4] = APR_HepG2_CellLoss_24hr: Apredica 24-hour HepG2 Assay for Cell Loss (AID 2282908); conditions: high-content imaging;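 on AC50: fit in both directions so a hit may be cell loss or gain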
Outline: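 10-pt dose, 0.39–200 uM, n=2/plate; DMSO 0.5% v/v final as negative control. Fix 3.7% formaldehyde 30 min RT, permeabilize 0.5% Triton X-100, stain Hoechst 33342 2 ug/mL, image 20x. Nuclear count, bidirectional fit vs DMSO.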

[5] = APR_HepG2_MicrotubuleCSK_24hr: Apredica 24-hour HepG2 Assay for Microtubule CSK Stabilty (AID 2282909); conditions: HepG2 microtubule cytoskeleton imaging, actives raise or lower the signal
Outline: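 Human liver HepG2, 24 h dosing, 0.39–200 uM ×10 conc, dup, 0.5% DMSO. 3.7% formaldehyde fix, 0.5% Triton perm, anti-alpha-tubulin (1:200)/Cy5 secondary + Hoechst. HCS imaging, 6 fields/well; gain/loss fit vs DMSO.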

[6] = APR_HepG2_MitoticArrest_24hr: Apredica 24-hour HepG2 Assay for Mitotic Arrest (AID 2282910); conditions: high-content imaging, actives raise or lower the signal
Outline: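 HepG2 cells, 24 h exposure at 0.39-200 uM (10 concentrations, duplicate, 0.5% DMSO). Fixed, stained for phospho-histone H3 with Hoechst; imaged by high-content microscopy, bidirectional fit versus DMSO.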

[7] = APR_HepG2_MitoMembPot_24hr: Apredica 24-hour HepG2 Assay for Mitochondrial Membrane Potential (AID 2282911); conditions: imaging, actives raise or lower the signal
Outline: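 Mitochondrial dye uptake (MitoTracker Red CMXRos, 250 nM, 30 min pre-fixation) in HepG2 after 24 hr compound exposure, 0.39–200 uM; ArrayScan images at 20x, activity fitted in both directions relative to DMSO.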

[8] = APR_HepG2_MitoMass_24hr: Apredica 24-hour HepG2 Assay for Mitochondrial Mass (AID 2282912); conditions: high-content imaging, actives raise or lower the signal
Outline: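 Mitochondrial mass is read as MitoTracker Red fluorescence intensity from automated imaging, with bidirectional curve fitting relative to DMSO. HepG2 cells received compound (0.39–200 uM, 0.5% DMSO final) for 24 hr and were dye-loaded (250 nM, 30 min) before formaldehyde fixation.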

[9] = APR_HepG2_CellCycleArrest_72hr: Apredica 72-hour HepG2 Assay for Cell Cycle Arrest (AID 2282914); conditions: high-content imaging, actives raise or lower the signal
Outline: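 Using multiplexed high-content imaging, HepG2 nuclei stained with Hoechst 33342 (2 ug/mL) were analysed for DNA content after fixation and permeabilization. Treatment lasted 72 hr across 0.39–200 uM in duplicate with final DMSO 0.5% v/v; DMSO served as negative control.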

[10] = APR_HepG2_CellLoss_72hr: Apredica 72-hour HepG2 Assay for Cell Loss (AID 2282915); conditions: high-content imaging
Outline: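 HepG2 cells exposed 72 h to compound at 0.39–200 uM (10 concentrations, duplicate) in 0.5% DMSO. Fixed with 3.7% formaldehyde and Hoechst 33342-stained. Imaged at 20x; nuclear count gives cell number, fitted bidirectionally versus DMSO.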

[11] = APR_HepG2_P-H2AX_72hr: Apredica 72-hour HepG2 Assay for H2AX Phosphorylation (AID 2282916); conditions: imaging, actives raise or lower the signal;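 further: phospho-histone H2A.x immunostain intensity per cell marking DNA damage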
Outline: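 HepG2; cpd 0.39–200 uM ×10 conc, duplicates; 0.5% DMSO; 72 hr. Fix 3.7% formaldehyde 30 min RT, 0.5% Triton X-100 10 min. Anti-phospho-H2A.x 1:200 + Hoechst 2 ug/mL, 60 min RT; ArrayScan imaging.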

[12] = APR_HepG2_MitoticArrest_72hr: Apredica 72-hour HepG2 Assay for Mitotic Arrest (AID 2282918); conditions: high-content imaging, actives raise or lower the signal
Outline: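 Using high-content imaging of fixed HepG2 cells, phospho-histone H3 signal was measured following a 72 hr incubation with ten-point compound dilutions up to 200 uM. DMSO served as the negative control and baseline for bidirectional curve fitting.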

[13] = APR_HepG2_MicrotubuleCSK_72hr: Apredica 72-hour HepG2 Assay for Microtubule CSK Stabilty (AID 2282919); conditions: HepG2 microtubule cytoskeleton, high-content imaging, actives raise or lower the signal
Outline: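 HepG2 cells were exposed 72 hr to compound at 0.39–200 uM in duplicate (0.5% DMSO final), then fixed and permeabilized. Alpha-tubulin immunofluorescence was imaged by high-content microscopy, with bidirectional fitting against DMSO and taxol as positive control.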

[14] = APR_HepG2_P-H2AX_24hr: Apredica 24-hour HepG2 Assay for H2AX Phosphorylation (AID 2282920); conditions: high-content imaging, actives raise or lower the signal
Outline: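 Human HepG2 liver cells, treated 24 hr with test chemicals (0.39–200 uM, final DMSO 0.5% v/v), are fixed and co-stained for phospho-H2A.x and c-Jun with Hoechst. Imaged intensity is fitted in both directions against DMSO controls.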

[15] = APR_HepG2_StressKinase_72hr: Apredica 72-hour HepG2 Assay for Stress Kinase (AID 2282921); conditions: HepG2 stress kinase (phospho-c-Jun) imaging, actives raise or lower the signal
Outline: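 Dose 0.39–200 uM (10 pts, duplicate), 0.5% DMSO; 72 h; fix 3.7% formaldehyde 30 min RT; Triton permeabilize; anti-phospho-c-Jun/Cy3 + Hoechst 60 min RT; image 20x; fit gain/loss vs DMSO.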

[16] = APR_HepG2_StressKinase_24hr: Apredica 24-hour HepG2 Assay for Stress Kinase (AID 2282922); conditions: HepG2 stress kinase (phospho-c-Jun) imaging, actives raise or lower the signal
Outline: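 HepG2 cells exposed 24 h to 0.39–200 uM compound in duplicate (0.5% v/v DMSO final). Cells fixed in 3.7% formaldehyde, permeabilized and immunostained for phospho-c-Jun; read by high-content fluorescence imaging, fitted bidirectionally against DMSO.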

[17] = APR_HepG2_p53Act_72hr: Apredica 72-hour HepG2 Assay for p53 Activation (AID 2282923); conditions: high-content imaging, actives raise or lower the signal;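 further: average cellular p53 protein immunofluorescence intensity in HepG2 cells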
Outline: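 10-pt conc. 0.39–200 uM, duplicate, 0.5% DMSO; 72 hr exposure; 3.7% formaldehyde fix, 0.5% Triton perm; sheep anti-p53/Cy5 + Hoechst; ArrayScan 20x, 6 images/well; gain/loss fit vs DMSO.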

[18] = APR_HepG2_MitoMass_72hr: Apredica 72-hour HepG2 Assay for Mitochondrial Mass (AID 2282924); conditions: high-content imaging, actives raise or lower the signal;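 further: MitoTracker Red CMXRos stain intensity per cell imaged as mitochondrial mass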
Outline: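 HepG2 cells dosed 72 hr at 0.39–200 uM (0.5% DMSO), in duplicate. MitoTracker Red CMXRos 250 nM loaded 30 min before formaldehyde fixation; high-content fluorescence imaging, bidirectional fit versus DMSO.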

[19] = APR_HepG2_p53Act_24hr: Apredica 24-hour HepG2 Assay for p53 Activation (AID 2282913); conditions: high-content imaging, actives raise or lower the signal;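 further: p53 protein immunofluorescence averaged per cell in HepG2 with Hoechst nuclei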
Outline: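 Following 24 hr dosing of HepG2 at 0.39–200 uM, the cells undergo formaldehyde fixation, Triton permeabilization and multiplexed antibody labeling that includes p53 (Cy5). Signal from the imaging is referenced to DMSO solvent controls.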

[20] = APR_HepG2_MitoMembPot_72hr: Apredica 72-hour HepG2 Assay for Mitochondrial Membrane Potential (AID 2282917); conditions: imaging, actives raise or lower the signal
Outline: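 HepG2 cells dosed 72 hr with compound at 0.39–200 uM in duplicate, 0.5% v/v DMSO final. Mitochondria stained with 250 nM MitoTracker Red CMXRos for 30 min before formaldehyde fixation, imaged by high-content fluorescence; bidirectional fit versus DMSO.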

Measured: AC50

CS(=O)(=O)c1cc(C(F)(F)F)ccc1C(=O)c1cnoc1C1CC1
not listed: [19] | [20]
inactive: all other assays above

C=C(C)CN(CC)c1c([N+](=O)[O-])cc(C(F)(F)F)cc1[N+](=O)[O-]
active: [10] 105 µM | [13] 135 µM
not listed: [2] | [12]
inactive: all other assays above

CCCCC(C#N)(Cn1cncn1)c1ccc(Cl)cc1 (stereo unspecified)
active: [10] 103 µM
inactive: all other assays above

CN=C=S
active: [1] 69.2 µM | [9] 54.7 µM
not listed: [10] | [12] | [19] | [20]
inactive: all other assays above

COCC(=O)N(c1c(C)cccc1C)C(C)C(=O)OC (stereo unspecified)
not listed: [10] | [12] | [19]
inactive: all other assays above

O=C(Nc1ccccc1-c1ccc(Cl)cc1)c1cccnc1Cl
active: [7] 66.8 µM
not listed: [12] | [19] | [20]
inactive: all other assays above

COC(=O)N(C(=O)N1CO[C@@]2(C(=O)OC)Cc3cc(Cl)ccc3C2=N1)c1ccc(OC(F)(F)F)cc1
not listed: [12] | [20]
inactive: all other assays above

CCOc1cc(C(C)(C)C)ccc1C1COC(c2c(F)cccc2F)=N1 (stereo unspecified)
active: [7] 93.3 µM | [10] 103 µM | [13] 47.2 µM
not listed: [17] | [19] | [20]
inactive: all other assays above

CCNC(=O)NC(=O)C(C#N)=NOC
not listed: [10] | [17] | [19] | [20]
inactive: all other assays above

Nc1cnn(-c2ccccc2)c(=O)c1Cl
not listed: [10] | [12] | [19] | [20]
inactive: all other assays above

OC(c1ccc(Cl)cc1)(c1ccc(Cl)cc1)C(Cl)(Cl)Cl
active: [2] 30.9 µM | [3] 74.1 µM | [4] 43.1 µM | [13] 32.2 µM | [14] 68.8 µM | [16] 107 µM
not listed: [10] | [19] | [20]
inactive: all other assays above

Cn1c(-c2ccccc2)cc(-c2ccccc2)[n+]1C
not listed: [10] | [12] | [19] | [20]
inactive: all other assays above

N#Cc1c[nH]cc1-c1cccc2c1OC(F)(F)O2
active: [1] 26.9 µM | [4] 22.4 µM | [7] 53.6 µM | [9] 39.8 µM | [10] 13 µM | [11] 16.1 µM | [13] 19.3 µM | [18] 3.5 µM
not listed: [12]
inactive: all other assays above

COc1cc(Cl)c(OC)cc1Cl
inactive: all assays above

CC(C)=CC1C(C(=O)OCc2coc(Cc3ccccc3)c2)C1(C)C (stereo unspecified)
active: [1] 62.5 µM | [7] 100 µM | [9] 31.7 µM | [13] 74.2 µM
not listed: [10] | [12] | [17] | [19] | [20]
inactive: all other assays above

COC(=O)NS(=O)(=O)c1ccc(N)cc1
not listed: [19] | [20]
inactive: all other assays above

C=CCOC(=O)C(C)(C)OC(=O)c1cc(-n2c(=O)cc(C(F)(F)F)n(C)c2=O)ccc1Cl
active: [10] 97.7 µM | [20] 65.2 µM | [12] 90.1 µM | [13] 100 µM
not listed: [2]
inactive: all other assays above

CCOP(=S)(OCC)Oc1nc(Cl)n(C(C)C)n1
not listed: [10]
inactive: all other assays above
